The panel holds about 79,000 compounds, 15% with a hit somewhere; the sample as a whole holds those more often. Rule as the data show it: active = growth inhibition above about 70%; inactive = the rest.
Assays:
[1] = NCI Yeast Anticancer Drug Screen. Data for the rad50 strain (AID 155);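 also: 0% = growth of vehicle-only cultures of the same strain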; conditions: S. cerevisiae rad50 strain growth inhibition; at 50.0 µM; stronger effect = higher value
Outline: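 Inhibition values express reduced yeast growth in compound-treated cultures relative to vehicle-treated controls.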

[2] = NCI Yeast Anticancer Drug Screen. Data for the mec2-1 strain (AID 157); conditions: S. cerevisiae mec2-1 strain, at 50.0 µM, stronger effect = higher value
Outline: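 Test agents were screened against the mec2-1 yeast strain, with defined DNA repair or cell cycle alteration. Growth was scored as inhibition against vehicle-only controls.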

[3] = NCI Yeast Anticancer Drug Screen. Data for the sgs1 mgt1 strain (AID 161);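 also: 0% = growth of cultures given vehicle only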; conditions: S. cerevisiae sgs1 mgt1 strain, at 50.0 µM, stronger effect = higher value
Outline: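 Genetically altered yeast, compound exposure, growth inhibition relative to vehicle.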

[4] = NCI Yeast Anticancer Drug Screen. Data for the cln2 rad14 strain (AID 165);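 also: 0% = growth equal to vehicle treated cultures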; conditions: S. cerevisiae cln2 rad14 strain, at 50.0 µM, stronger effect = higher value
Outline: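 Growth of compound-exposed yeast (cln2 rad14 genotype) measured and expressed as inhibition relative to vehicle.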

[5] = NCI Yeast Anticancer Drug Screen. Data for the bub3 strain (AID 167); conditions: S. cerevisiae bub3 mutant strain, at 50.0 µM, stronger effect = higher value
Outline: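 Steps: expose the mutant yeast strain to compound; grow alongside vehicle-treated cultures; measure growth; express inhibition against the vehicle cultures.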

[6] = NCI Yeast Anticancer Drug Screen. Data for the mlh1 rad18 strain (AID 175); conditions: S. cerevisiae mlh1 rad18 strain growth inhibition; at 50.0 µM; stronger effect = higher value
Outline: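 In this whole-cell yeast screen, a strain with altered DNA damage repair is challenged with compound, and its growth is measured against matched vehicle-treated controls.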

Measured: growth inhibition

NC(CCCCC1CCCCC1)C(=O)O (stereo unspecified)
inactive: [1] -5.75% | [2] -29.4% | [3] -18.1% | [4] -37.4% | [5] -28.4% | [6] -2.95%

CC(=O)OC1CCCN(C)C1 (stereo unspecified)
inactive: [1] -3.2% | [2] 5.5% | [3] 4.6% | [4] -7.9% | [5] 8.75% | [6] -7.8%

COc1ccc2cc(CC(=O)c3ccccc3)ccc2c1
inactive: [1] -24.2% | [2] -6.95% | [3] -11.2% | [4] -37.8% | [5] -17.1% | [6] -3.5%

O=S(=O)(O)C(O)Cc1cccc2ccccc12 (stereo unspecified)
inactive: [1] 2.2% | [2] -8.25% | [3] 1.3% | [4] -40.2% | [5] -17.8% | [6] -0.3%

Cc1cc(C)c2nccc(/C=C/c3ccc(N(C)C)cc3)c2c1
inactive: [1] -15.3% | [2] 0.4% | [3] -15.5% | [4] -27.2% | [5] -19.4% | [6] -6.95%

Cc1cc(C(=O)NN)no1
inactive: [1] -4.75% | [2] -4.4% | [3] -3.9% | [4] -10.4% | [5] -7.15% | [6] -8.15%

CC(NNC(=S)N1CCCC1)c1cccc[n+]1[O-] (stereo unspecified)
inactive: [1] 3.4% | [2] -2.85% | [3] 8.4% | [4] -4.9% | [5] 8.3% | [6] 13.9%

COc1ccc2c(C#N)cc3c4ccccc4ncc3c2c1
inactive: [1] 16.6% | [2] 7% | [3] -9.6% | [4] 19.1% | [5] -4.35% | [6] -10.8%

O=C(Nc1ccccc1-c1nn(CO)c(=S)n(CO)c1=O)C(F)(F)F
inactive: [1] 40.2% | [2] 23.9% | [3] 43.2% | [4] 12.6% | [5] -22.6% | [6] 20.2%

CC1=CC2N(C=C1)C(c1cccc([N+](=O)[O-])c1)=NON2c1cc(C)ccn1 (stereo unspecified)
inactive: [1] 7.05% | [2] 0.95% | [3] 6.85% | [4] 13.6% | [5] -1% | [6] 23.9%

O=C1c2cn[nH]c2N=C(Nc2ccccc2)C1N=Cc1ccc([N+](=O)[O-])cc1 (stereo unspecified)
inactive: [1] -32.6% | [2] -45.2% | [3] -13.8% | [4] 12.5% | [5] -24.3% | [6] -17.9%

CC1(C)C=Cc2c(ccc3[nH]c4occc4c(=O)c23)O1
inactive: [1] 23.4% | [2] -21.8% | [3] -16.8% | [4] 14.2% | [5] 11.4% | [6] -0.3%

Cc1nn(-c2ccccc2)c2c1CC(=O)Nc1ccccc1-2
inactive: [1] -14.1% | [2] -29.1% | [3] -11.5% | [4] -26.8% | [5] -37.6% | [6] 9.15%

N#Cc1cn(C2OC(CO)C3OC32)c2ncnc(NC(=O)c3ccccc3)c12 (stereo unspecified)
inactive: [1] 28.9% | [2] 9.1% | [3] 14.7% | [4] 10.3% | [5] -4% | [6] 15.5%

NC(CC(=O)Nc1ccc(Cl)cc1)=Nc1ccccc1
inactive: [1] -28.6% | [2] -12.9% | [3] -11.2% | [4] -10.3% | [5] -14.4% | [6] -18.9%

CN(C)CCN(C)CC(C)(C)C(=O)/C=C/c1ccccc1
inactive: [1] -26% | [2] 2.55% | [3] -21.6% | [4] -5.95% | [5] -7.15% | [6] -15.4%

CN=C1Nc2ccc(Cl)cc2C(c2ccccc2)=NN1C
inactive: [1] 10% | [2] -19.4% | [3] 2.9% | [4] 11.3% | [5] 6.85% | [6] -12.6%

O=C1c2ccc3ccccc3c2C(=O)c2ccc3ccccc3c21
inactive: [1] -20.6% | [2] -4.5% | [3] -3.65% | [4] -30.2% | [5] -12.3% | [6] -16.8%

COCNC(=O)NCC(F)(F)C(F)(F)C(F)(F)C(F)(F)C(F)(F)C(F)(F)C(F)(F)F
inactive: [1] -9.9% | [2] 7.6% | [3] -1.2% | [4] 15.9% | [5] -5.7% | [6] 28.5%

CC(C)=CCC/C(C)=C\COC=O
inactive: [1] 23% | [2] 12.4% | [3] 18.9% | [4] 6.45% | [5] 13.8% | [6] 50.9%

COC1=CC(=O)C(CCC(C)=O)=CC1=O
inactive: [1] -41.3% | [2] -29.6% | [3] -9.55% | [4] -16.4% | [5] 15.2% | [6] -4.3%

CN(C)CSC(=S)NCCNC(=S)SCN(C)C
inactive: [1] 1.6% | [2] -19.6% | [3] 24.8% | [4] 5.95% | [5] 4% | [6] -4.1%

Cc1ccccc1NC(=O)CSC#N
inactive: [1] 10.2% | [2] 7.35% | [3] 1.7% | [4] 20.1% | [5] -12.6% | [6] 8.75%

Cc1ccc(C2(c3ccc(Cl)cc3)c3ccccc3C3=NCCN32)cc1 (stereo unspecified)
inactive: [1] 19.9% | [2] 9.15% | [3] 25.6% | [4] 23% | [5] 28.1% | [6] 30.7%

CCNC(=S)Nc1ccc(Cl)cc1
inactive: [1] 27.2% | [2] 40.4% | [3] 39% | [4] -6.1% | [5] 53.4% | [6] 35.8%

CC(C)(C)c1ccc(C(=O)NCSCC(NC(=O)CCC(N)C(=O)O)C(=O)NCC(=O)O)cc1 (stereo unspecified)
inactive: [1] -10.4% | [2] 1% | [3] -10.7% | [4] -7.75% | [5] 0.85% | [6] 14.8%

O=c1[nH]c2c(Cl)cc(Cl)c(Cl)c2c2ccccc12
inactive: [1] -0.45% | [2] 7.65% | [3] 1.5% | [4] -18.4% | [5] 21.1% | [6] 4.85%

OC(CN(C1CCCCC1)C1CCCCC1)c1ccnc2c(Cl)cc(Cl)cc12 (stereo unspecified)
inactive: [1] -21.8% | [2] -1% | [3] 7.3% | [4] 0.6% | [5] -6.3% | [6] 18.4%

NC1=NS(=O)(=O)Nc2nc(-c3ccc([N+](=O)[O-])o3)[nH]c21
inactive: [1] 50.5% | [2] -8.6% | [3] 26.1% | [4] 23.2% | [5] -2.7% | [6] 50.5%

Cc1nc([N+](=O)[O-])cn1CC(=N)N
inactive: [1] -23% | [2] -28.8% | [3] -16.1% | [4] -5.15% | [5] -25.6% | [6] -38.7%

CC(NC(=O)OCc1ccccc1)NC(=O)OC(C)(C)C (stereo unspecified)
inactive: [1] -47% | [2] -63.5% | [3] -18.9% | [4] -13.2% | [5] -14.6% | [6] -26.8%

N=C(N)Sc1cc(O)c2ccccc2c1O
inactive: [1] -33% | [2] -6.45% | [3] -28.1% | [4] -45.8% | [5] 4.1% | [6] -2%

CN(C)S(=O)(=O)C(c1ccccc1)C(c1ccccc1)S(=O)(=O)N(C)C (stereo unspecified)
inactive: [1] 47% | [2] -4.4% | [3] 27.1% | [4] 2% | [5] -4.75% | [6] 1.5%

C=C(C)C(=O)Oc1ccccc1-c1ccccc1
inactive: [1] 2.55% | [2] -10.2% | [3] -5.5% | [4] 15.6% | [5] 2.65% | [6] -26.5%

CCCCOC(=O)C(C)OC(=O)Nc1ccccc1 (stereo unspecified)
inactive: [1] 5.85% | [2] 23.4% | [3] 16.1% | [4] -52.6% | [5] 18.6% | [6] 12%

O=[N+]([O-])c1c(O)c2nonc2c2nn(-c3ccccc3)nc12
inactive: [1] 1.7% | [2] 15% | [3] 55.4% | [4] 25.8% | [5] -15.7% | [6] -15.4%

O=C1NC(N(Cc2ccccc2)Cc2ccccc2)=NC1(c1ccccc1)c1ccccc1
inactive: [1] 16.2% | [2] 2.85% | [3] 23.2% | [4] 7.45% | [5] 5.9% | [6] 20.6%

CC(C)CCc1c(Cl)nc(Cl)nc1Cl
inactive: [1] 32.2% | [2] 38.6% | [3] 33.6% | [4] 10.1% | [5] 43.9% | [6] 16.9%

CC(=O)N(C)c1ccc(NC(=O)/C=C/c2ccccc2)cc1
inactive: [1] 0.15% | [2] 4.25% | [3] 15.7% | [4] -9.85% | [5] 28.1% | [6] 17.1%

Cc1cc(=O)oc2c(C)c3oc4c(c3cc12)CN(C)CC4
inactive: [1] 26.9% | [2] 10.9% | [3] 25.4% | [4] 20% | [5] 13.9% | [6] 25.8%

CC1(C)c2ccccc2C(=O)C12CCC(=O)CC2
inactive: [1] 9.2% | [2] -3.4% | [3] 18.8% | [4] 26.4% | [5] 18.9% | [6] 17.5%
